# According to PubChem BioAssay (NCATS):
# Records with an inconclusive call do not appear. A call without a number means that no potency is given here. Unmarked numbers belong to inactive results. The source made the active and inactive calls. Calls follow the shape of the dose curve; as a rule, active = well fitted curve in the direction sought with a large enough effect; inconclusive = small, poorly fitted or top-dose-only effect, or another doubt; inactive = no such curve, though single readings can be large; an effect the other way counts as inactive or inconclusive.
# Columns and labels:
# [1] = qHTS of pediatric cancer cell lines to identify multiple opportunities for drug repurposing: Primary screen for TC32 cells (AID 1347089); also: nearly all actives have a fitted effect of over 60% in size
# Procedure, shortened: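 A viability screen of TC32 cells was run over 48 h, with primary MIPE doses spanning 0.78 nM–46 µM and NPC doses 0.59 nM–46 µM. ATP luminescence (CellTiter-Glo) served as the read-out.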
# [2] = qHTS of pediatric cancer cell lines to identify multiple opportunities for drug repurposing: Primary screen for DAOY cells (AID 1347090); also: nearly all actives have a fitted effect of over 55% in size; as to activity change, negative = cytotoxic: series mostly up to about 46 µM
# Procedure, shortened: (§1)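 Cell viability, CellTiter-Glo luminescence; 500-1,000 cells/well, 8- or 11-point titration, 48 h compound exposure at 37 degrees C, 5% CO2. Controls: DMSO neutral, bortezomib 2.3 µM final as positive.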
# [3] = qHTS of pediatric cancer cell lines to identify multiple opportunities for drug repurposing: Primary screen for SJ-GBM2 cells (AID 1347091)
# Procedure, shortened: as §1
# [4] = qHTS of pediatric cancer cell lines to identify multiple opportunities for drug repurposing: Primary screen for A673 cells (AID 1347092); also: nearly all actives have a fitted effect of over 45% in size
# Procedure, shortened: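 Titration-based qHTS on A673 cells: MIPE compounds spanned 11 points (0.78 nM to 46 µM final), NPC compounds 8 points (0.59 nM to 46 µM final). Viability after 48 h was measured by ATP luminescence.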
# [5] = qHTS of pediatric cancer cell lines to identify multiple opportunities for drug repurposing: Primary screen for SK-N-MC cells (AID 1347093); as to activity change, negative = cytotoxic: series mostly up to about 46 µM
# Procedure, shortened: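 Metabolically active cells were quantified by ATP-dependent luminescence (CellTiter-Glo, 15 min at room temperature) following 48 h treatment. Cells had been plated at 500-1,000 per well and settled for 5 h beforehand.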
# [6] = qHTS of pediatric cancer cell lines to identify multiple opportunities for drug repurposing: Primary screen for BT-37 cells (AID 1347094); as to activity change, negative = cytotoxic: series mostly up to about 57 µM
# Procedure, shortened: (§2)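 Luminescence from CellTiter-Glo served as readout of metabolically active cells after 48 h compound exposure. Titrations: MIPE 11-point, from 0.78 nM; NPC 8-point, from 0.59 nM (final). Concentration-response curves came straight from the primary screen.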
# [7] = qHTS of pediatric cancer cell lines to identify multiple opportunities for drug repurposing: Primary screen for NB-EBc1 cells (AID 1347095)
# Procedure, shortened: as §2
# [8] = qHTS of pediatric cancer cell lines to identify multiple opportunities for drug repurposing: Primary screen for U-2 OS cells (AID 1347096); also: nearly all actives have a fitted effect of over 50% in size
# Procedure, shortened: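 Cells (500-1,000/well) rested 5 h, then received compounds for 48 h; metabolically active cells were measured by CellTiter-Glo luminescence. Final concentrations spanned up to 46 µM (MIPE, 11-point) or 0.59 nM-46 µM (NPC, 8-point) in primary screens, 11-point in follow-ups.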
# Potency is read from the fitted curve at half-maximal effect.
smiles,measurement,setting,value
CCCCCCCCCCCCCCCCCC(=O)OCC(O)CO (configuration not stated),Potency,[1],inactive
same,Potency,[2],inactive
same,Potency,[3],inactive
same,Potency,[4],inactive
same,Potency,[5],inactive
same,Potency,[6],inactive
same,Potency,[7],inactive
same,Potency,[8],inactive
O=C1OC(c2ccc(O)cc2)(c2ccc(O)cc2)c2ccccc21,Potency,[1],inactive
same,Potency,[2],inactive
same,Potency,[3],inactive
same,Potency,[5],inactive
same,Potency,[6],inactive
same,Potency,[7],inactive
same,Potency,[8],inactive
CC[N+](CC)(CCNC(=O)C(=O)NCC[N+](CC)(CC)Cc1ccccc1Cl)Cc1ccccc1Cl,Potency,[1],inactive
same,Potency,[2],inactive
same,Potency,[3],inactive
same,Potency,[4],inactive
same,Potency,[5],inactive
same,Potency,[6],inactive
same,Potency,[7],inactive
same,Potency,[8],inactive
C[C@]12CCC(=O)C=C1[C@@H]1C[C@@H]1[C@H]1[C@@H]3[C@@H]4C[C@@H]4[C@@]4(CCC(=O)O4)[C@@]3(C)CC[C@@H]12,Potency,[1],inactive
same,Potency,[2],inactive
same,Potency,[3],inactive
same,Potency,[4],inactive
same,Potency,[6],inactive
same,Potency,[7],inactive
same,Potency,[8],inactive
CC(C)n1nc(-c2cc3cc(O)ccc3[nH]2)c2c(N)ncnc21,Potency,[1],2.1 µM (active)
same,Potency,[2],4.22 µM (active)
same,Potency,[3],596 nM (active)
same,Potency,[4],10.6 µM (active)
same,Potency,[5],299 nM (active)
same,Potency,[6],1.1 µM (active)
same,Potency,[7],944 nM (active)
same,Potency,[8],13.3 µM (active)
CCOC(=O)/C=C(C)/C=C/C=C(C)/C=C/c1c(C)cc(OC)c(C)c1C,Potency,[1],inactive
same,Potency,[2],inactive
same,Potency,[3],inactive
same,Potency,[4],inactive
same,Potency,[6],inactive
same,Potency,[7],inactive
same,Potency,[8],inactive
Nc1ccc(/C=C/c2ccc(N)cc2S(=O)(=O)O)c(S(=O)(=O)O)c1,"activity change, negative = cytotoxic",[1],14.3% [at 0.594 µM]
same,"activity change, negative = cytotoxic",[2],10% [at 0.597 µM]
same,"activity change, negative = cytotoxic",[3],4.37% [at 0.597 µM]
same,"activity change, negative = cytotoxic",[4],1.22% [at 0.597 µM]
same,"activity change, negative = cytotoxic",[5],-3.26% [at 0.597 µM]
same,"activity change, negative = cytotoxic",[6],22.8% [at 0.745 µM]
same,"activity change, negative = cytotoxic",[7],25.1% [at 0.597 µM]
same,"activity change, negative = cytotoxic",[8],17% [at 0.597 µM]
N[C@H](Cc1c[nH]c2ccccc12)C(=O)O,Potency,[1],inactive
same,Potency,[2],inactive
same,Potency,[3],inactive
same,Potency,[4],inactive
same,Potency,[5],inactive
same,Potency,[6],inactive
same,Potency,[7],inactive
same,Potency,[8],inactive
NC(CS)C(=O)O (configuration not stated),Potency,[1],inactive
same,Potency,[2],inactive
same,Potency,[3],inactive
same,Potency,[4],inactive
same,Potency,[5],inactive
same,Potency,[6],inactive
same,Potency,[7],inactive
same,Potency,[8],inactive
Cc1cc(N)c2cc(NC(=O)Nc3ccc4nc(C)cc(N)c4c3)ccc2n1,Potency,[1],inactive
same,Potency,[2],inactive
same,Potency,[3],inactive
same,Potency,[5],inactive
same,Potency,[6],inactive
same,Potency,[7],inactive
same,Potency,[8],inactive
COc1cc2c(cc1OC)C(=O)C(CC1CCN(Cc3ccccc3)CC1)C2 (configuration not stated),Potency,[1],inactive
same,Potency,[2],inactive
same,Potency,[3],inactive
same,Potency,[4],inactive
same,Potency,[5],inactive
same,Potency,[6],inactive
same,Potency,[7],inactive
same,Potency,[8],inactive
CCCCc1nc(Cl)c(CO)n1Cc1ccc(-c2ccccc2-c2nn[nH]n2)cc1,Potency,[1],inactive
same,Potency,[2],inactive
same,Potency,[3],inactive
same,Potency,[4],inactive
same,Potency,[6],inactive
same,Potency,[7],inactive
same,Potency,[8],inactive
CCOC(=O)n1ccn(C)c1=S,Potency,[1],inactive
same,Potency,[2],inactive
same,Potency,[3],inactive
same,Potency,[4],inactive
same,Potency,[6],inactive
same,Potency,[7],inactive
same,Potency,[8],inactive
CCCOC(C(=O)OC1CCN(C)CC1)(c1ccccc1)c1ccccc1,Potency,[1],inactive
same,Potency,[2],inactive
same,Potency,[3],inactive
same,Potency,[4],inactive
same,Potency,[5],inactive
same,Potency,[8],inactive
CO/N=C1\CN(c2nc3c(cc2F)c(=O)c(C(=O)O)cn3C2CC2)CC1CN (configuration not stated),Potency,[1],inactive
same,Potency,[2],inactive
same,Potency,[3],inactive
same,Potency,[4],inactive
same,Potency,[5],inactive
same,Potency,[6],inactive
same,Potency,[7],inactive
same,Potency,[8],inactive
Nc1ccn([C@@H]2O[C@H](CO)[C@@H](O)C2(F)F)c(=O)n1,Potency,[1],0.0118 µM (active)
same,Potency,[2],2.66 µM (active)
same,Potency,[3],473 nM (active)
same,Potency,[4],0.0042 µM (active)
same,Potency,[5],106 nM (active)
same,Potency,[6],0.0049 µM (active)
same,Potency,[7],1190 nM (active)
same,Potency,[8],inactive
CC(=O)Oc1ccc(C(c2ccc(OC(C)=O)cc2)c2ccccn2)cc1,Potency,[1],inactive
same,Potency,[2],inactive
same,Potency,[3],inactive
same,Potency,[4],inactive
same,Potency,[6],inactive
same,Potency,[7],inactive
CN1C(CCl)Nc2cc(Cl)c(S(N)(=O)=O)cc2S1(=O)=O (configuration not stated),Potency,[1],inactive
same,Potency,[2],inactive
same,Potency,[3],inactive
same,Potency,[5],inactive
same,Potency,[6],inactive
same,Potency,[7],inactive
COc1cc2c(cc1OC)C(C(C(=O)N(CCc1ccc(OC)c(OC)c1OC)CCc1ccc(OC)c(OC)c1OC)c1ccccc1)=NCC2 (configuration not stated),Potency,[1],inactive
same,Potency,[2],inactive
same,Potency,[3],inactive
same,Potency,[4],inactive
same,Potency,[7],inactive
C#C[C@]1(O)CC[C@H]2[C@@H]3CCC4=CC(=O)CC[C@@H]4[C@H]3CC[C@@]21C,Potency,[1],inactive
same,Potency,[2],inactive
same,Potency,[3],inactive
same,Potency,[4],inactive
same,Potency,[5],inactive
same,Potency,[6],inactive
same,Potency,[8],inactive
CCCCC1=NC2(CCCC2)C(=O)N1Cc1ccc(-c2ccccc2-c2nn[nH]n2)cc1,Potency,[1],inactive
same,Potency,[2],inactive
same,Potency,[3],inactive
same,Potency,[4],inactive
same,Potency,[5],inactive
same,Potency,[6],inactive
same,Potency,[7],inactive
same,Potency,[8],inactive
CC(=O)OCC(=O)[C@@]12N=C(C)O[C@@H]1C[C@H]1[C@@H]3CCC4=CC(=O)C=C[C@]4(C)[C@H]3[C@@H](O)C[C@@]12C,Potency,[1],inactive
same,Potency,[2],inactive
same,Potency,[3],inactive
same,Potency,[4],inactive
same,Potency,[5],inactive
same,Potency,[6],inactive
same,Potency,[7],inactive
same,Potency,[8],inactive
O=C(COc1ccc(Cl)cc1)N1CCN(Cc2ccc3c(c2)OCO3)CC1,Potency,[1],inactive
same,Potency,[2],inactive
same,Potency,[3],inactive
same,Potency,[4],inactive
same,Potency,[5],inactive
same,Potency,[6],inactive
same,Potency,[8],inactive
